# Out of some 48,000 compounds screened, about 13,000 (27%) showed an effect of 50% or more. This is one part of the list.
# Tested on: Wolbachia pipientis
# Assay: Anti-Wolbachia Cell-Based Screen
# Type: functional
# Parameters: scale not given: in the data most compounds retested in dose-response had high values
# Conditions: 5 µM
row,SMILES,Percent Effect [%]
1,CN(Cc1cn2c(n1)CN(C(=O)c1ccc[nH]1)CC2)Cc1ccco1.O=C(O)C(F)(F)F,-0.5876
2,CC(=O)N(Cc1noc(C2CC2)n1)C1CCN(CC2CCOCC2)C1 (stereo not drawn),115.6
3,CCCN1CCCn2nc(CNC(=O)C3CCOC3)cc2C1 (stereo not drawn),-8.283
4,Cc1nn(C)c(C)c1C1COCCN1c1ncnc2sccc12 (stereo not drawn),-13.78
5,Cc1ccsc1CN(C)Cc1ncccc1C(=O)O,8.285
6,Cc1c(CS(C)(=O)=O)cccc1NCCCC1CCCC1,-1.975
7,CCCC(=O)N(Cc1ccncc1)C(C)CC (stereo not drawn),-14.56
8,CCN1CCN(S(=O)(=O)c2ncn(C)c2Cl)CC1,25.01
9,O=C(NCc1c(F)cccc1F)C1CN(C(=O)c2cnccn2)C1,-2.814
10,O=C(c1ccc[nH]1)N1CCc2c(cccc2S(=O)(=O)N2CCOCC2)C1,94.62
11,COc1ccc(Cc2ncc3c(n2)CN(C(=O)C2COCCO2)C3)cc1 (stereo not drawn),-5.777
12,COc1cc(NC(=O)Cn2ccc3sc(C)cc3c2=O)cc(OC)c1,-10.49
13,CCNC(c1cccnc1)c1ccc(F)cc1F (stereo not drawn),101.5
14,Cc1csc(C2CCCCN2C(=O)c2cc(C)n(C)n2)n1 (stereo not drawn),98.18
15,CCn1nc(C)cc1C(=O)OCCNC(=O)c1ccccc1,-11.83
16,O=C(c1ccc[nH]1)N1CCC2(CC1)C(=O)Nc1ccccc12,-2.806
17,O=C(Cn1cc(I)cn1)N1CCOCC1,0.7374
18,CCC(O)CN(CC(=O)NC(=O)NC1CC1)c1ccccc1 (stereo not drawn),-6.258
19,COc1cccc(CN2CC(O)CN(C(=O)C3CC3)CC2=O)c1OC (stereo not drawn),103.4
20,O=C(c1ccc(N2CCCC2)nn1)N1CCCC(n2cccn2)C1 (stereo not drawn),6.785
21,COCCCN(C)C1CCCN(Cc2noc(C)n2)C1 (stereo not drawn),-3.028
22,O=C(O)C(F)(F)F.O=C([C@H]1COC[C@H]2CN(CC3CCCC3)C[C@H]21)N1CCOCC1,-19.66
23,Cc1nn(C)c(C)c1C(C(=O)O)N1CCc2ccccc2C1 (stereo not drawn),39.47
24,O=C(Cc1cccc(O)c1)NCCNc1nccc(C(F)(F)F)n1,-3.193
25,CC(C)(C)n1ncc2c1NC(=O)CC2c1ccc(OCC(N)=O)cc1 (stereo not drawn),-0.952
26,CC1CCN(C(=O)[C@H]2C[C@@H]3CCN(CC4CCOCC4)C[C@H]3O2)CC1.O=C(O)C(F)(F)F,-1.273
27,Cc1nc(N2CCC(C(O)c3nccn3C)CC2)c2c(C)noc2n1 (stereo not drawn),0.7849

row,SMILES,Percent Effect [%]
1,CC(=O)N1CCc2ccc(S(=O)(=O)N3CCCCC3C)cc21 (stereo not drawn),-39.69
2,Cc1nn(C)c(N2CCOCC2)c1CNCc1ccc(N(C)C)nc1,80.75
3,CS(=O)(=O)c1ccc2c(c1)nc1n2[C@@H](CNCc2cccnc2)COC1,6.164
4,c1ccc(-n2nnnc2CN2CCCC(Cn3cncn3)C2)cc1 (stereo not drawn),0.4093
5,Cc1cccc(OC2CCN(C(=O)NCc3cc[nH]n3)CC2)c1C,-1.831
6,Cc1ccc(C(=O)NCC(O)CN2CCCC2=O)cc1Cl (stereo not drawn),2.235
7,CNc1cncc(C2CCCN2Cc2ccnc(N3CCCC3)n2)n1 (stereo not drawn),113.8
8,CC(C)(C)C(=O)CN1Cc2ccccc2NCCC1=O,87.13
9,Cc1nnc(C(C)NCC2(c3ccc(Cl)cc3)CCCC2)o1 (stereo not drawn),5.084
10,CC(O)CN(Cc1cccc(C(N)=O)c1)c1ccccc1 (stereo not drawn),-3.401
11,Cc1nonc1NC(=O)C1SCCc2ccccc21 (stereo not drawn),-22.17
12,CCOCCN1Cc2cnn(C)c2C(COCC)C1.O=C(O)C(F)(F)F.O=C(O)C(F)(F)F (stereo not drawn),-55.01
13,CN(C)c1ncccc1C(=O)N1CCCN(c2cccnn2)CC1,-6.134
14,COCCOC(=O)N1CC2=CC(C)(C)COc3ccc(OC)c(c32)C1,110
15,O=C(CN1CCNCC1)NCc1ccc2sccc2c1,-21.43
16,CCC(C)CN1CCC(n2cc(C3CCCC3)nn2)CC1 (stereo not drawn),-13.12
17,Cn1ncc2c1CCCC2NCc1ccc(Cl)s1 (stereo not drawn),-1.294
18,Cc1nc(CN2CCC3(CCN(Cc4nccn4C)CC3)C2=O)cs1.O=C(O)C(F)(F)F.O=C(O)C(F)(F)F,106
19,Cc1ccc([C@@H]2CN(C(=O)c3ccoc3C)C[C@H]2NC(=O)C2CC2)cc1,-4.07
20,O=C(c1ccc(F)cc1)N1C[C@@H]2CN(c3ncccn3)C[C@@H]2C1,2.652
21,Fc1cccc(CN2CCO[C@H]3[C@@H](OCc4ccccn4)CC[C@@H]32)c1,10.15
22,CCOc1ccccc1N1CCN(c2nnc(C)o2)CC1,100.3
23,Cl.Cl.NCC(=O)N1CCCC(c2ccnc(Nc3cnccn3)n2)C1 (stereo not drawn),138.9
24,COc1ccc(CNC(=O)CNc2cc3c(cc2Cl)OCCO3)cc1,11.87
25,CC(c1ccc(Cl)cc1)N1CCN(CCS(N)(=O)=O)CC1 (stereo not drawn),-4.709
26,COCCc1ncc(-c2c(C#N)c(N)nc3c2CCc2[nH]ccc2-3)cn1,-13.87

# — ChEMBL document CHEMBL3988442, “University of Dundee, Small-Polar-MMV Screening Library” (2021)
